Unmarked numbers belong to inactive results. Activity calls are given as the source filed them.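 Rule for the calls: active = fitted half-maximal concentration AC50 at or below ten times the highest valid tested dose, with signal falling as DNA is displaced (actives reach about 34 µM in these data); inconclusive = flat fit at moderate signal loss, or poor fit quality; inactive = the rest, including signal rising instead of falling.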

The experiment is described as follows: DNA intercalators displacing acridine orange, dose response, artefact control for KSHV LANA DNA-binding inhibitor project, biochemical, fluorescence polarization, cherry-picked samples, set 2 (AID 504727).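 For activity change, negative = DNA displacement: 0% = median of neutral control wells and -100% = mitoxantrone positive control wells.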 The conditions noted are these: AC50: Acridine orange-DNA displacement; series mostly up to 35 µM; activity change, negative = DNA displacement: at the top concentration.
As for `CN(C)C1C(=O)C(C(N)=O)=C(O)C2(O)C(=O)C3=C(O)c4c(O)cccc4C(C)(O)C3C(O)C12` (centres undefined), the “activity change, negative = DNA displacement” value (“activity change” below) is 1.49%. In the case of `CC(OC(=O)c1cn(C)c2ccccc12)C(=O)N1CCCC1` (centres undefined), the “activity change” value was 6.83%. Take `Cc1cc(OCC(=O)OC(C)(C)C)c2c3c(c(=O)oc2c1)CCC3`: the “activity change” value is 2.45%. Same read-out and setting: the value for `CCn1c(O)c(N=Nc2cccc(S(=O)(=O)N3CCOCC3)c2)c(=O)n(CC)c1=S` was -0.935%; that for `O=c1c2ccccc2nc(/C=C\c2ccccc2[N+](=O)[O-])n1-c1ccccc1O` was 5.85%. In the case of `O=c1[nH]c(=O)n(C2CCCCC2)c(O)c1C=Nc1ccc(N2CCOCC2)cc1`, the “activity change” value is 2.56%. In the case of `O=C(O)c1cccc2c1NC(C(=O)O)C1CC(Sc3ccccc3[N+](=O)[O-])C(Cl)C21` (centres undefined), the “activity change” value was 5.91%. As to `Cc1cc(=O)oc2cc(OCC(=O)N3CCN(Cc4ccc5c(c4)OCO5)CC3)ccc12`, the “activity change” value was -0.682%.

Consider `Nc1ccc2nonc2c1[N+](=O)[O-]`, for which the AC50 was 8.02 µM (active). Take `COc1ccc(OC)c(N2C(=O)NC(=O)/C(=C\c3ccc([N+](=O)[O-])s3)C2=O)c1`: the “activity change” value is 4.68%. As to `Nc1ccc2ccc3cccc[n+]3c2c1`, the AC50 was 1.87 µM (active). `O=[N+]([O-])c1ccc(N2CCCCCC2)c2nonc12`: the AC50 was 13.7 µM (active). As to `CC(Cc1ccccc1)NC(=O)NC(C)Cc1ccccc1` (centres undefined), the “activity change” value was -2.07%. Consider `COCCNC(=O)Cn1cc(/C=C2\C(=O)NC(=O)N(c3cccc(C)c3C)C2=O)c2ccccc21`, for which the AC50 is 20.4 µM (active).

In the case of `CCOC(=O)C1CCCN(c2ccc([N+](=O)[O-])c3nonc23)C1` (centres undefined), the AC50 is 3.67 µM (active). For the molecule `CCN(CC)C(=O)c1ccc2c(c1)C1C=CCC1C(C(=O)O)N2` (centres undefined), the “activity change” value is 6.31%. Still for that read-out and setting: for `CC(C)CC(=O)Nc1ccc(S(=O)(=O)N2CC3CC(C2)c2cccc(=O)n2C3)cc1` (centres undefined) the value was -1.57%.

On to `CC1=NCCc2c1[nH]c1cc(O)ccc21`, for which the AC50 was 3.74 µM (active). Take `CCCCc1ccc(C(=O)O)nc1`: the “activity change” value is 2.8%.

As for `CN1CCN(c2ccc([N+](=O)[O-])c3no[n+]([O-])c23)CC1`, the AC50 is 29.2 µM (active). As to `Cc1cc(/C=C2\C(=O)NC(=O)N(Cc3ccccc3)C2=O)c(C)n1-c1ccc(Cl)c(C(=O)O)c1`, the “activity change” value was 4.37%. Turning to `COC(=O)C1=C(c2ccc(OC(F)(F)F)cc2)C[C@@H]2CC[C@H]1N2C(=O)NC1CCCCC1`, the “activity change” value is 6.88%. `N/C(=N\N=C/c1ccc(-c2ccc(O)c(C(=O)O)c2)o1)N[N+](=O)[O-]`: the “activity change” value is 2.31%.

For `CCOC(=O)c1c(/N=C/c2c(O)n(-c3cccc(C)c3)c(=O)[nH]c2=O)sc2c1CCCC2`, the “activity change” value was 4.56%.

Values taken from PubChem BioAssay AID504727 (Broad Institute, 2011).
